Test results taken from the supplement of paper PMC11732987, “Enantioselective OTUD7B fragment discovery through chemoproteomics screening and high-throughput optimisation” (Communications Chemistry, 2025).

Columns and labels:
Experiment in all cases: log2 ratio of Biotin-Ahx-Ub-VS probe labelling (fragment/DMSO); higher = less target engagement (more negative = stronger competition), active = hit call of the paper (q ≤ 0.05, log2 ratio ≤ -1)
Conditions in all cases: compound concentration: 200 uM; treatment time: 3 h
OTUD6B = biological target: T1, OTUD6B (UniProt Q8N6M0)
T1 sequence (whole entry): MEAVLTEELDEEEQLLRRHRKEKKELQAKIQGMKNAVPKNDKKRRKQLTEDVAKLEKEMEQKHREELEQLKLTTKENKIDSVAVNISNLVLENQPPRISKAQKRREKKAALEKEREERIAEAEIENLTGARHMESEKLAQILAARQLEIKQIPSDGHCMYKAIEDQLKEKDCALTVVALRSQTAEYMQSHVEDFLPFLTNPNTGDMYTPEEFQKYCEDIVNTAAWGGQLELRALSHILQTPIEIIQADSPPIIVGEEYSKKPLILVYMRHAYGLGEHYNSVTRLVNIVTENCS
Method in brief: (§1)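 Average log2 ratios of fragment over vehicle were obtained by unpaired t-test from global-median-normalised Spectronaut label-free quantities. Proteins with ≥2 unique peptides were included. HEK293T lysate (495 µg per sample) was treated in triplicate with fragment at 200 µM or vehicle for 3 h, then with Biotin-Ahx-Ub-VS at 0.5 µM final for 1 h, and labelled DUBs were NeutrAvidin-enriched and run by diaPASEF LC-MS/MS.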

OTUD7B = biological target: T2, OTUD7B (UniProt Q6GQQ9)
T2 sequence (whole entry): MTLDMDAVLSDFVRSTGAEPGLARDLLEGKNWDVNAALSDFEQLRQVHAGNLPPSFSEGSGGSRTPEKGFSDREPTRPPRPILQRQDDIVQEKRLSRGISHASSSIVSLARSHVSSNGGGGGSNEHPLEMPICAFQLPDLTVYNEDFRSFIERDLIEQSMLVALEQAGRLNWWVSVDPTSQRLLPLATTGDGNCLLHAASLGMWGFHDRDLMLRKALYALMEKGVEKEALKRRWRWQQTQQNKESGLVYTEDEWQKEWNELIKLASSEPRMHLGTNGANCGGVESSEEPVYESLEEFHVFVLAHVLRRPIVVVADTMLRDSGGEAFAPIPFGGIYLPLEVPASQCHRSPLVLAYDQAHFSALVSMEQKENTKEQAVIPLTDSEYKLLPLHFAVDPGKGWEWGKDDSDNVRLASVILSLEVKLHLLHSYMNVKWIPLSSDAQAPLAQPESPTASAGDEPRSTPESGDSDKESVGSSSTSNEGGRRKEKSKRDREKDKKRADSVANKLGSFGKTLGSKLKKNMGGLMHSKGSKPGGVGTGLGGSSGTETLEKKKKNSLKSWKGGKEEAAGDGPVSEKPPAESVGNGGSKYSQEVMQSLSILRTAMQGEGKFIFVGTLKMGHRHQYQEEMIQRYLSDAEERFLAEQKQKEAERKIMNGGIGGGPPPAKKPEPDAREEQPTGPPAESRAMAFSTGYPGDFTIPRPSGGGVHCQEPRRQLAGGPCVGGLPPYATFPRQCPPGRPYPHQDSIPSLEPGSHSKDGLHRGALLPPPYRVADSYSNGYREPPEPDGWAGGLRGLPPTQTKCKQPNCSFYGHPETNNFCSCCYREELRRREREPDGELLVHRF
Method in brief: as §1

PRPF8 = PRPF8 (UniProt Q6P2Q9)
Method in brief: as §1

PSMD7 = biological target: T3, PSMD7 (UniProt P51665)
T3 sequence (whole entry): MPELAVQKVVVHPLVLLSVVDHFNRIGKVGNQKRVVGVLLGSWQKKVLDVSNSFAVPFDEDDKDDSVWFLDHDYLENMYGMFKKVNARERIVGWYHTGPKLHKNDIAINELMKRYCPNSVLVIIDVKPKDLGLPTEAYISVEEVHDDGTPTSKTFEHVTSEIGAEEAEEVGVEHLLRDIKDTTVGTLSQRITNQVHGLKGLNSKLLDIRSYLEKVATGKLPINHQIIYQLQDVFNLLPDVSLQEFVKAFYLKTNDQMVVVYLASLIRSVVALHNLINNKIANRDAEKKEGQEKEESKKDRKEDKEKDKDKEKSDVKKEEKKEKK
Method in brief: as §1

UCHL1 = UCHL1 (UniProt P09936)
UCHL1, sequence (P09936 whole entry, looked up): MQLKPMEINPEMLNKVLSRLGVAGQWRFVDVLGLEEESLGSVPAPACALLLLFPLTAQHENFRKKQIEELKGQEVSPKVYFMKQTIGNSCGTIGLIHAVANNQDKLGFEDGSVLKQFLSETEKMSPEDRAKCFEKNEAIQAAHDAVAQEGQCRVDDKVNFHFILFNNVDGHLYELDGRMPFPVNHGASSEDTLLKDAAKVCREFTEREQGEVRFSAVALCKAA
Method in brief: as §1

UCHL3 = biological target: T4, UCHL3 (UniProt P15374)
T4 sequence (whole entry): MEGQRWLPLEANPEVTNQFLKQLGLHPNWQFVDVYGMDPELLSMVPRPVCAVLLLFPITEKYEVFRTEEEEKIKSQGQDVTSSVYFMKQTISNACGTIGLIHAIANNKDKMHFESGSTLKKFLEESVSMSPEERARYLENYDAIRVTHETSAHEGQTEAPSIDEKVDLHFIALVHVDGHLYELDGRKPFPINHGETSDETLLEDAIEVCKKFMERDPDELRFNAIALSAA
Method in brief: as §1

UCHL5 = biological target: T5, UCHL5 (UniProt Q9Y5K5)
T5 sequence (whole entry): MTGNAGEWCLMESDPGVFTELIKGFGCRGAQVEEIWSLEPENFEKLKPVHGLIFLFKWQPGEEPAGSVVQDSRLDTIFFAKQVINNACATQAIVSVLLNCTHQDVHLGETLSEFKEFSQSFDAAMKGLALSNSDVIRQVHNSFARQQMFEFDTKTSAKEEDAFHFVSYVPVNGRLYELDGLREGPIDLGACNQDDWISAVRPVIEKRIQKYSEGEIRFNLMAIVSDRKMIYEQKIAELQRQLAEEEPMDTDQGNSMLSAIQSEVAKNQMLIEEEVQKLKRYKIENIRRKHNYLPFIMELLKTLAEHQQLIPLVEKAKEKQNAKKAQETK
Method in brief: as §1

USP10 = USP10 (UniProt Q14694)
USP10, sequence (Q14694 whole entry): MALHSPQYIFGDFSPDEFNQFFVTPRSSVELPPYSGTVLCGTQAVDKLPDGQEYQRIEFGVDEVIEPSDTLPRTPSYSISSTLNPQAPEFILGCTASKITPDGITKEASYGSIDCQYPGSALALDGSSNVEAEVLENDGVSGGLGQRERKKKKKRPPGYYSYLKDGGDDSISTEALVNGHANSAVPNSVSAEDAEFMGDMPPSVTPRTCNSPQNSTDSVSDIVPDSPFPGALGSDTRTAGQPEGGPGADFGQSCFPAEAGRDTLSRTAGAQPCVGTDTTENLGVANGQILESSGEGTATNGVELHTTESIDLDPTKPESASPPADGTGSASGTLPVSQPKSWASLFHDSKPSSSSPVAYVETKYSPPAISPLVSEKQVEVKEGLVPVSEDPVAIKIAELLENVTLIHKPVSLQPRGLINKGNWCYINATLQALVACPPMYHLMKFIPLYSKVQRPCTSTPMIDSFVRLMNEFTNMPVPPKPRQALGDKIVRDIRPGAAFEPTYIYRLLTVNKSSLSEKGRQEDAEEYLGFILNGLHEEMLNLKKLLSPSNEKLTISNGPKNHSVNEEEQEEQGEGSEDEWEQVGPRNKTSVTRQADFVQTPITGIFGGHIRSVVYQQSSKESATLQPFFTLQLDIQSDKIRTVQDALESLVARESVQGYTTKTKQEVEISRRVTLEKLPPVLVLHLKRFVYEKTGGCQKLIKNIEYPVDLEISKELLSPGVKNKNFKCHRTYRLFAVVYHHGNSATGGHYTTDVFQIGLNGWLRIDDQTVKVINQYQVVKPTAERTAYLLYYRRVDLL
Method in brief: as §1

USP15 = biological target: T6, USP15 (UniProt Q9Y4E8)
T6 sequence (whole entry): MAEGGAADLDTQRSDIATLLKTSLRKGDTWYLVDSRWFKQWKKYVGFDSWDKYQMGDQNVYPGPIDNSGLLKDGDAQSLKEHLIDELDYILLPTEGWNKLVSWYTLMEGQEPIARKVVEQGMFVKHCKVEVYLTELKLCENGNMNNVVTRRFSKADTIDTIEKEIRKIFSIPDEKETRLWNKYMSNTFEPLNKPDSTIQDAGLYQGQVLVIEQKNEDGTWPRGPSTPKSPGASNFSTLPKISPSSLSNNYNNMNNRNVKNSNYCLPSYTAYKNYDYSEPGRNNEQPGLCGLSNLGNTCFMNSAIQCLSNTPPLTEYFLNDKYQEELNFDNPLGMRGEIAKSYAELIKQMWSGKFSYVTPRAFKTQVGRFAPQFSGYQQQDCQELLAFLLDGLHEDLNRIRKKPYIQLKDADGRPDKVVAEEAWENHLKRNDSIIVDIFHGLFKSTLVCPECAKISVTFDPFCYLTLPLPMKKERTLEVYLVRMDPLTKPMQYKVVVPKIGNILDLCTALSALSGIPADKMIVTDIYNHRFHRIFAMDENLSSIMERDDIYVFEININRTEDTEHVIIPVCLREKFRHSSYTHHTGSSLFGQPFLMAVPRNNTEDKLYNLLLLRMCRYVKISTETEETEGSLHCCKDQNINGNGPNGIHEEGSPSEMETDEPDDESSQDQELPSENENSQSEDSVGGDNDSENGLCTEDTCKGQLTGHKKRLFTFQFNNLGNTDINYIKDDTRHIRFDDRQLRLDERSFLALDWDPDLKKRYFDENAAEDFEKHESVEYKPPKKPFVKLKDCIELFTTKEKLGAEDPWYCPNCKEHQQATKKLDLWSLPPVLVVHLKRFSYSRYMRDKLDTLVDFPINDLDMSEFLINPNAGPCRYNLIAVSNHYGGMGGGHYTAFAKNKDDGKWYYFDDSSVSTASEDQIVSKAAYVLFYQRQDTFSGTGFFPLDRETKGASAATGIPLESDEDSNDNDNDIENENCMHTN
Method in brief: as §1

USP16 = USP16 (UniProt Q9Y5T5)
USP16, sequence (Q9Y5T5 whole entry, looked up): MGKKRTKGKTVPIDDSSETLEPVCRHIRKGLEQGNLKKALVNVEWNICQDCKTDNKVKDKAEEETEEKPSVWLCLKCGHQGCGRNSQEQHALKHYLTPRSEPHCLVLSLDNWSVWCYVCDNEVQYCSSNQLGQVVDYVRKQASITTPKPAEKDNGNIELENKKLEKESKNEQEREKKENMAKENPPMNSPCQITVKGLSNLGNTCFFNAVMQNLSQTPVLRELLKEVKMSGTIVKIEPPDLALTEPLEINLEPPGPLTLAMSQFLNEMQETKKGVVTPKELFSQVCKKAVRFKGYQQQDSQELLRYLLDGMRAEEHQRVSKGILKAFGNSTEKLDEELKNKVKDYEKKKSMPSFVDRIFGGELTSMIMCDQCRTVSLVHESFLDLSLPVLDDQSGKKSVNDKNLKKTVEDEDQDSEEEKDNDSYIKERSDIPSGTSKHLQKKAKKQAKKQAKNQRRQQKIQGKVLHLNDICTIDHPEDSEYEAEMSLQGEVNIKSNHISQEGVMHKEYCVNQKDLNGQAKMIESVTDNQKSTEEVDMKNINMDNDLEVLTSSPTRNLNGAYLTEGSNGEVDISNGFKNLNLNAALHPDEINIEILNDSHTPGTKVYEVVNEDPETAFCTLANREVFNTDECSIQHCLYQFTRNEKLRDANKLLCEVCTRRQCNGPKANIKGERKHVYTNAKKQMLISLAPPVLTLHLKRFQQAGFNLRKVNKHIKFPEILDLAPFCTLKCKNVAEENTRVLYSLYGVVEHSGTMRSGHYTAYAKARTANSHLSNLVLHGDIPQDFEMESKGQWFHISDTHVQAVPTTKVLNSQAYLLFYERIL
Method in brief: as §1

Measured: log2 ratio of Biotin-Ahx-Ub-VS probe labelling

Cc1ccc(-c2nnc(C)[nH]2)c(NC(=O)CCl)c1
active: UCHL1 -1.14
inactive: OTUD6B -0.00419 | OTUD7B -0.183 | PRPF8 -0.0454 | PSMD7 -0.177 | UCHL3 0.176 | UCHL5 -0.152 | USP10 0.0193 | USP15 -0.0491 | USP16 0.114
